The supplement of paper PMC8728848
Only a selection was taken, and the strongest signals are over-represented in it overall.

Columns and labels:
Assay in all cases: glycan array binding signal (z-score within array); higher = stronger binding
Conditions in all cases: glycan notation: IUPAC condensed, linker removed
Fuc(a1-2)Gal = target: Fuc(a1-2)Gal
In short: (§1)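 The binding signal is a Z-score computed within each array and averaged over linkers. Arrays of the same protein sequence at different concentrations or buffers were also averaged together. Data originate from 3228 arrays in the Consortium for Functional Glycomics database, kept only where the protein sequence was available.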

Fuc(a1-2)[Gal(a1-3)]Gal = target: Fuc(a1-2)[Gal(a1-3)]Gal
In short: as §1

[1] = target: Fuc(a1-3)[Gal3S(b1-4)]Glc6S
In short: as §1

Gal(a1-3)GalNAc = target: Gal(a1-3)GalNAc
In short: as §1

Gal(a1-4)Gal(b1-4)Glc = target: Gal(a1-4)Gal(b1-4)Glc
In short: as §1

Gal(a1-4)GlcNAc = target: Gal(a1-4)GlcNAc
In short: as §1

Gal(b1-2)Gal = target: Gal(b1-2)Gal
In short: as §1

[2] = target: Gal(b1-4)GalNAc(a1-3)[Fuc(a1-2)]Gal(b1-4)GlcNAc
In short: as §1

[3] = target: Gal(b1-4)GlcNAc(b1-3)GalNAc
In short: as §1

Gal3S(b1-4)GlcNAc = target: Gal3S(b1-4)GlcNAc
In short: as §1

[4] = target: Gal3S(b1-4)[Fuc(a1-3)]Glc
In short: as §1

GalNAc(b1-4)GlcNAc = target: GalNAc(b1-4)GlcNAc
In short: as §1

GlcA(b1-3)Gal = target: GlcA(b1-3)Gal
In short: as §1

[5] = target: GlcNAc(b1-4)GlcNAc(b1-4)GlcNAc(b1-4)GlcNAc(b1-4)GlcNAc(b1-4)GlcNAc
In short: as §1

[6] = target: Neu5Ac(a2-3)Gal(b1-3)GalNAc
In short: as §1

[7] = target: Neu5Ac(a2-3)Gal(b1-3)GalNAc(b1-3)Gal(a1-4)Gal(b1-4)Glc
In short: as §1

[8] = target: Neu5Ac(a2-3)Gal(b1-3)GalNAc(b1-4)[Neu5Ac(a2-3)]Gal(b1-4)Glc
In short: as §1

[9] = target: Neu5Ac(a2-3)Gal(b1-3)[Neu5Ac(a2-6)]GalNAc
In short: as §1

Neu5Ac(a2-3)Gal(b1-4)Glc = target: Neu5Ac(a2-3)Gal(b1-4)Glc
In short: as §1

[10] = target: Neu5Ac(a2-3)Gal(b1-4)GlcNAc(b1-2)Man(a1-3)[GlcNAc(b1-2)Man(b1-4)GlcNAc(b1-2)Man(a1-6)]Man(b1-4)GlcNAc(b1-4)GlcNAc
In short: as §1

[11] = target: Neu5Ac(a2-3)Gal(b1-4)GlcNAc(b1-6)[Neu5Ac(a2-3)Gal(b1-3)]GalNAc
In short: as §1

[12] = target: Neu5Ac(a2-3)Gal(b1-4)GlcNAc6S
In short: as §1

[13] = target: Neu5Ac(a2-3)Gal(b1-4)[Fuc(a1-3)]GlcNAc(b1-3)Gal(b1-4)[Fuc(a1-3)]GlcNAc(b1-3)Gal(b1-4)[Fuc(a1-3)]GlcNAc
In short: as §1

[14] = target: Neu5Ac(a2-3)GalNAc(b1-4)GlcNAc
In short: as §1

[15] = target: Neu5Ac(a2-6)Gal(b1-4)GlcNAc(b1-2)Man(a1-3)[GlcNAc(b1-2)Man(a1-6)]Man(b1-4)GlcNAc(b1-4)GlcNAc
In short: as §1

[16] = target: Neu5Ac(a2-6)Gal(b1-4)GlcNAc(b1-2)Man(a1-6)[GlcNAc(b1-2)Man(a1-3)]Man(b1-4)GlcNAc(b1-4)GlcNAc
In short: as §1

[17] = target: Neu5Ac(a2-6)GalNAc(b1-4)GlcNAc
In short: as §1

Fuc(a1-2)Gal(b1-3)GalNAc = target: Fuc(a1-2)Gal(b1-3)GalNAc
In short: as §1

[18] = target: Fuc(a1-2)Gal(b1-3)GalNAc(b1-3)Gal
In short: as §1

Fuc(a1-2)Gal(b1-3)GlcNAc = target: Fuc(a1-2)Gal(b1-3)GlcNAc
In short: as §1

Fuc(a1-2)Gal(b1-4)Glc = target: Fuc(a1-2)Gal(b1-4)Glc
In short: as §1

[19] = target: Fuc(a1-2)Gal6S(b1-4)Glc6S
In short: as §1

[20] = target: Fuc(a1-2)[GalNAc(b1-3)]Gal
In short: as §1

[21] = target: Fuc(a1-3)[Gal(b1-4)]GlcNAc
In short: as §1

[22] = target: Fuc(a1-3)[Gal(b1-4)]GlcNAc(b1-2)Man(a1-6)[Gal(b1-4)GlcNAc(b1-2)Man(a1-3)]Man(b1-4)GlcNAc(b1-4)GlcNAc
In short: as §1

[23] = target: Fuc(a1-3)[Gal(b1-4)]GlcNAc(b1-4)Gal(b1-4)[Fuc(a1-3)]GlcNAc(b1-4)Gal(b1-4)[Fuc(a1-3)]GlcNAc
In short: as §1

[24] = target: Fuc(a1-3)[Gal3S(b1-4)]GlcNAc6S
In short: as §1

[25] = target: Gal(b1-4)GlcNAc(b1-6)Gal(b1-4)GlcNAc(b1-6)GalNAc
In short: as §1

[26] = target: Gal3S(b1-3)[Fuc(a1-4)]GlcNAc
In short: as §1

Gal3S(b1-4)Glc6S = target: Gal3S(b1-4)Glc6S
In short: as §1

Gal3S6S(b1-4)GlcNAc6S = target: Gal3S6S(b1-4)GlcNAc6S
In short: as §1

Gal4S6S(b1-4)GlcNAc = target: Gal4S6S(b1-4)GlcNAc
In short: as §1

Gal6S(b1-4)Glc6S = target: Gal6S(b1-4)Glc6S
In short: as §1

[27] = target: GlcNAc(a1-6)Gal(b1-4)GlcNAc
In short: as §1

GlcNAc(b1-3)Gal = target: GlcNAc(b1-3)Gal
In short: as §1

[28] = target: GlcNAc(b1-4)Gal(b1-4)GlcNAc
In short: as §1

[29] = target: GlcNAc(b1-4)[GlcNAc(b1-6)]GalNAc
In short: as §1

[30] = target: Man(a1-2)Man(a1-3)[Man(a1-6)]Man(a1-6)[Man(a1-2)Man(a1-3)]Man(b1-4)GlcNAc(b1-4)GlcNAc
In short: as §1

[31] = target: Man(a1-3)[Man(a1-6)]Man(b1-4)GlcNAc(b1-4)GlcNAc
In short: as §1

Man(a1-6)Man = target: Man(a1-6)Man
In short: as §1

[32] = target: Neu5Ac(a2-6)Gal(b1-4)GlcNAc(b1-2)Man(a1-3)[Gal(b1-4)GlcNAc(b1-2)Man(a1-6)]Man(b1-4)GlcNAc(b1-4)GlcNAc
In short: as §1

[33] = target: Neu5Ac(a2-6)Gal(b1-4)GlcNAc(b1-3)Gal(b1-4)GlcNAc
In short: as §1

[34] = target: Neu5Ac(a2-8)Neu5Ac(a2-3)[GalNAc(b1-4)]Gal(b1-4)Glc
In short: as §1

B1: LYVE-1 (Homo sapiens), Q9Y5Y7 (protein)
chain: MARCFSLVLLLTSIWTTRLLVQGSLRAEELSIQVSCRIMGITLVSKKANQQLNFTEAKEACRLLGLSLAGKDQVETALKASFETCSYGWVGDGFVVISRISPNPKCGKNGVGVLIWKVPVSRQFAAYCYNSSDTWTNSCIPEIITTKDPIFNTQTATQTTEFIVSDSTYSVASPYSTIPAPTTTPPAPASTSIPRRKKLICVTEVFMETSTMSTETEPFVENKAAFKNEAAGDPEVKFNWYVDGVEVHNAKPREEQYNSTYRVVSLVTVLHQDWLNGKEYKCKVSNKALPAPIEKTISKAKGQPREPQVYTLPPSRDELTKNQVSLTCLVKGFYPSDIAVEWESNGQPENNYKTTPPVLDSDGSFFLYSKLTVDKSRWQQGNVFSCSVMHEALHNHYTQRSLSLSPGK
Fuc(a1-2)Gal
  glycan array binding signal (z-score): -0.222
Fuc(a1-2)[Gal(a1-3)]Gal
  glycan array binding signal (z-score): 0.242
[1]
  glycan array binding signal (z-score): -0.066
Gal(a1-3)GalNAc
  glycan array binding signal (z-score): -0.27
Gal(a1-4)Gal(b1-4)Glc
  glycan array binding signal (z-score): -0.09
Gal(a1-4)GlcNAc
  glycan array binding signal (z-score): -0.269
Gal(b1-2)Gal
  glycan array binding signal (z-score): -0.409
[2]
  glycan array binding signal (z-score): -0.338
[3]
  glycan array binding signal (z-score): -0.411
Gal3S(b1-4)GlcNAc
  glycan array binding signal (z-score): -0.036
[4]
  glycan array binding signal (z-score): -0.34
GalNAc(b1-4)GlcNAc
  glycan array binding signal (z-score): -0.259
GlcA(b1-3)Gal
  glycan array binding signal (z-score): -0.466
[5]
  glycan array binding signal (z-score): -0.624
[6]
  glycan array binding signal (z-score): 3.93
[7]
  glycan array binding signal (z-score): 1.74
[8]
  glycan array binding signal (z-score): 4.82
[9]
  glycan array binding signal (z-score): 0.133
Neu5Ac(a2-3)Gal(b1-4)Glc
  glycan array binding signal (z-score): 0.324
[10]
  glycan array binding signal (z-score): -0.128
[11]
  glycan array binding signal (z-score): 6.79
[12]
  glycan array binding signal (z-score): -0.351
[13]
  glycan array binding signal (z-score): 5.13
[14]
  glycan array binding signal (z-score): 3.73
[15]
  glycan array binding signal (z-score): -0.596
[16]
  glycan array binding signal (z-score): -0.436
[17]
  glycan array binding signal (z-score): 2.4

B2: MUC1-SEA-mFcIgG2a (Homo sapiens), P15941 (SEA domain only) (protein)
chain: DAAQPARRAVRSSSELTSEQKLISEEDLSRLVHNGTSARATTTPASKSTPFSIPSHHSDTPTTLASHSTKTDASSTHHSTVPPLTSSNHSTSPQLSTGVSFFFLSFHISNLQFNSSLEDPSTDYYQELQRDISEMFLQIYKQGGFLGLSNIKFRPGSVVVQLTLAFREGTINVHDVETQFNQYKTEAASRYNLTISDASVSDVPFPFSAQSGSDDDDKALEPRGPTIKPCPPCKCPAPNLLGGPSVFIFPPKIKDVLMISLSPIVTCVVVDVSEDDPDVQISWFVNNVEVHTAQTQTHREDYNSTLRVVSALPIQHQDWMSGKEFKCKVNNKDLPAPIERTISKPKGSVRAPQVYVLPPPEEEMTKKQVTLTCMVTDFMPEDIYVEWTNNGKTELNYKNTEPVLDSDGSYFMYSKLRVEKKNWVERNSYSCSVVHEGLHNHHTTKSFSRTPGKHHHHH
Fuc(a1-2)Gal
  glycan array binding signal (z-score): -0.228
Fuc(a1-2)Gal(b1-3)GalNAc
  glycan array binding signal (z-score): -0.514
[18]
  glycan array binding signal (z-score): 7.39
Fuc(a1-2)Gal(b1-3)GlcNAc
  glycan array binding signal (z-score): 0.04
Fuc(a1-2)Gal(b1-4)Glc
  glycan array binding signal (z-score): 0.163
[19]
  glycan array binding signal (z-score): 1.99
Fuc(a1-2)[Gal(a1-3)]Gal
  glycan array binding signal (z-score): 0.424
[20]
  glycan array binding signal (z-score): -0.373
[21]
  glycan array binding signal (z-score): 0.485
[22]
  glycan array binding signal (z-score): -0.32
[23]
  glycan array binding signal (z-score): -0.045
[24]
  glycan array binding signal (z-score): 1.11
[25]
  glycan array binding signal (z-score): -0.381
[26]
  glycan array binding signal (z-score): -0.332
Gal3S(b1-4)Glc6S
  glycan array binding signal (z-score): 2.09
Gal3S6S(b1-4)GlcNAc6S
  glycan array binding signal (z-score): 3.49
Gal4S6S(b1-4)GlcNAc
  glycan array binding signal (z-score): 0.978
Gal6S(b1-4)Glc6S
  glycan array binding signal (z-score): 2.14
[27]
  glycan array binding signal (z-score): -0.14
GlcNAc(b1-3)Gal
  glycan array binding signal (z-score): -0.151
[28]
  glycan array binding signal (z-score): -0.565
[29]
  glycan array binding signal (z-score): -0.223
[30]
  glycan array binding signal (z-score): -0.266
[31]
  glycan array binding signal (z-score): -0.235
Man(a1-6)Man
  glycan array binding signal (z-score): -0.113
[32]
  glycan array binding signal (z-score): -0.245
[33]
  glycan array binding signal (z-score): -0.465
[34]
  glycan array binding signal (z-score): -0.453
